# Screens (PubChem BioAssay)
# A selection: hits, their analogues and other compounds. The true share with any hit is near 5%.
# HEK293 cAMP ctrl: raises cAMP in parental HEK293 cells, TSHR agonist counter-screen | Potency, µM (top dose mostly 57.1 µM), inactives show at the top dose activation, hits mostly activators | parental HEK293 CNG cAMP sensor, membrane potential fluorescence | hit rate 2.5% among 73,000; note: % of control where 0% means no effect; nearly all actives have a fitted effect of over 55% in size
#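 Parental HEK 293 cells stably expressing a cAMP-gated CNG channel were loaded with membrane potential dye containing 100 uM RO 20-1724 for 60 min. Compound added for 30 min; depolarization read as fluorescence intensity at 590 nm.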
# Casp7 inh: allosteric or competitive inhibitors of human caspase-7; P55210; recombinant caspase-7, Ac-DEVD-AFC fluorescence rate; Potency, µM (top dose mostly 57.5 µM), for the others: at the highest dose activity change, negative = inhibition, usual class: inhibitors; hit rate 0.02% among 75,000; active = well fitted inhibition curve with a large enough effect in the main read-out, with a control signal flat, not every such curve was filed as active; inconclusive = small, poorly fitted or top-dose-only effect, or a change in a side signal; note: % of control where 0% means no effect
# TSHR ag: agonists of human thyroid stimulating hormone receptor | P16473 | HEK293-CNG-TSHR cells (CNG channel as cAMP sensor), membrane potential dye, cAMP | Potency, µM (series often up to 57.1 µM), for inactives: top-dose activation, usual class: activators | hit rate 0.48% among 73,000 | AID 926; active = well fitted activation curve with a large enough effect in the main read-out, with a control signal flat, not every such curve was filed as active; inconclusive = small, poorly fitted or top-dose-only effect, or a change in a side signal; inactive = no such curve, though single readings can be large or run the other way; % of control where 0% means no effect;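 note: the control signal comes from parental cells without the receptor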
#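 cAMP rise detected as CNG-channel membrane depolarization by fluorescent dye (emission 590 nm), 30 min after compound, following 60 min dye loading containing 100 uM RO 20-1724 at room temperature. Cells: TSHR/CNG HEK 293, with parental CNG HEK 293 as control.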
# CRE Fsk mod: alters forskolin-stimulated CRE reporter signaling in CHO cells; CHO CRE-bla reporter (cAMP response element driving beta-lactamase), forskolin EC10, beta-lactamase ratio; Potency, µM (top dose mostly 38.2 µM), without a hit: top-dose activity change, negative = inhibition, usual class: activators; hit rate 2.5% among 71,000; active = well fitted activation curve with a large enough effect in the signal ratio, with a control signal flat, not every such curve was filed as active; inconclusive = small, poorly fitted or top-dose-only effect, or effect the other way, or a change in a side signal; the % refers to the signal ratio; note: % of control where 0% means no effect
#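 Reporter-gene assay: CHO cells with beta-lactamase behind cAMP responsive elements, co-treated with compound and EC10 NKH 477 for 3 hours at 37 degrees Celsius. Activity came from the 460/530 nm CCF4 emission ratio.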
# USP2a inhib: blocks human ubiquitin-specific protease USP2a | O75604 | USP2a enzymatic assay, qHTS inhibition | Potency, µM (highest dose often 38.3 µM), for the others: top-dose activity change, negative = inhibition, actives largely listed as inhibitors | hit rate 0.1% among 60,000; note: nearly all actives have a fitted effect of over 60% in size
#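 20 nM USP2 core + cpd, 30 min RT; add 20 nM Ub-PLA2/20 uM NBD C6-HPC; read Ex460/Em535 at 0 h and 2.5 h. Normalized to NEM; qHTS curve fit/classification.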
# Casp1 inh: allosteric or competitive inhibitors of human caspase-1 | Potency, µM (titrated, usually from 57.5 µM), for the others: at the top dose activity change, negative = inhibition, usual class: inhibitors | Caspase-1 enzyme, Ac-WEHD-AFC fluorogenic rate | hit rate 0.03% among 75,000 | AID 900;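 note: plate controls were vehicle for no effect and no substrate for full effect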
# Numbers without * were called inactive; u = inconclusive; x = no result shown; ! = a repeat was not active; [ ] = another dose, or the depositor's remark. Unless noted, calls come from the whole dose curve; as a rule, active = well fitted curve in the direction sought with a large enough effect; inconclusive = small, poorly fitted or top-dose-only effect, or another doubt; inactive = no such curve, though single readings can be large; an effect the other way counts as inactive or inconclusive. Potency is the fitted concentration of half-maximal effect.
SMILES,HEK293 cAMP ctrl,Casp7 inh,TSHR ag,CRE Fsk mod,USP2a inhib,Casp1 inh
O=c1c(-c2cc(F)cc(F)c2)nc2cnc(N3CCNCC3)nc2n1Cc1ccc(F)cc1,-16%,u,-3%,u,147%,x
Cn1nc(-c2ccc(N3CCOCC3)c(NC(=O)COc3ccccc3)c2)c2ccccc2c1=O,10%,0%,10µM*,u,33%,1%
O=C1C=CC2=C3c4cc(O)c(O)cc4C[C@@]3(O)COC2=C1O,1%,x,5%,u,x,x
CSc1nnc2c(n1)OC(c1cccn1C)N(C(C)=O)c1ccccc1-2 (stereo unspecified),16µM*,1%,u,-2%,0%,0%
CCCn1c(=O)c2ccccc2n2c(SCC(=O)NCc3cccs3)nnc12,20µM*,-1%,u,9%,4%,-1%
NCCc1nnc(SCc2c(F)cccc2Cl)o1,15%,-1%,8%,u,5%,-2%
O=C(CSc1nnc(COc2ccccc2)n1Cc1ccco1)Nc1ccc2c(c1)OCCO2,15%,0%,20µM*,-14%,-11%,-2%
C[N+](C)(C)CC(=O)N/N=C\c1c(O)ccc2ccccc12,2%[11.4 µM],-12%[11.5 µM],-2%[11.4 µM],12%[7.6 µM],x,u
COc1ncc2nc(-c3ccccc3)c(=O)n(CCc3ccccc3)c2n1,26%,u,8%,13µM*,68%,x
Cc1nc(NCc2ccco2)c2c3c(sc2n1)CCC3,16µM*,-5%,u,u,11%,0%
O=C(N/N=C1/C[C@@H](O)[C@@H](O)[C@@H]2[C@@H]3C(=O)N(C4CCCCC4)C(=O)[C@H]3CC[C@H]12)OCc1ccccc1,7%[11.4 µM],-1%[11.5 µM],2%[11.4 µM],x,x,1%[11.5 µM]
CCn1c(SCC(=O)c2cc(OC)ccc2OC)nnc1-c1ccncc1,25µM*,-4%,u,u,-3%,-2%
CCOc1cc(/C=N/NC(=O)c2cc(-c3cccc(OC)c3)n[nH]2)ccc1O,-10%,-1%,-9%,x,x,-5%
COc1cccc([C@@H]2Oc3ccc(OC)cc3/C(=N/O[C@@H](C)CN3CCCCc4nc(C)c(C)cc43)[C@@H]2O)c1,u,-2%[11.5 µM],u,x,x,-5%[11.5 µM]
CCOC(=O)c1cn(-c2ccccc2)nc1-c1ccncc1,4%,-5%,23%,10µM*,2%,1%
Cc1cc(C)n2nc(SCC(=O)Nc3ccc(F)cc3)nc2n1,7%,0%,2%,5µM*,x,-2%
CCN(CC(=O)O)C(=O)c1cccnc1,0%[11.4 µM],1%[11.5 µM],-5%[11.4 µM],0%[7.6 µM],x,-3%[11.5 µM]
O=C(Nc1cccc(Cl)c1N1CCCC1)c1cc2ccccc2o1,25µM*,0%,u,u,-13%,-2%
CC(C)CC(c1nnnn1Cc1ccco1)N1CCN(C2CCCC2)CC1 (stereo unspecified),3.2µM*,1%,u,3%,-13%,-1%
N#CCc1nc(CSc2nc3ccccc3s2)cs1,10%,-6%,7%,0%,31%,-1%
N#C[C@H]1CN[C@H](N)N[C@@H]1N,0%[11.4 µM],1%[11.5 µM],1%[11.4 µM],u,x,-1%[11.5 µM]
NC(N)=N[C@H](CC(=O)O)c1ccccc1,2%[11.4 µM],0%[11.5 µM],-6%[11.4 µM],4%[7.6 µM],x,0%[11.5 µM]
CCn1c2ccccc2c2nnc(SCC(=O)NCc3cccs3)nc21,11%,0%,4%,10µM*,13%,1%
C(=N/Nc1nnc2c(n1)[nH]c1ccccc12)/c1cccnc1,0%[11.4 µM],-2%[11.5 µM],u,17%[7.6 µM],x,-1%[11.5 µM]
O=C(O)C1C2CCC(O2)C1C(=O)Nc1cccc(F)c1 (stereo unspecified),-3%,1%,0%,10µM*,-2%,0%
SMILES,HEK293 cAMP ctrl,Casp7 inh,TSHR ag,CRE Fsk mod,USP2a inhib,Casp1 inh
O=c1c2ccccc2nc(SCc2nnc(-c3ccccc3Br)o2)n1-c1ccccc1,u,-3%,u,2.5µM*,45%,-2%
N#Cc1ccc(CN2CCCC3(CCN(S(=O)(=O)c4ccccc4)CC3)C2)cc1,13µM*,-4%,u,-3%,42%,-6%
COc1ccc(CN(C(=O)CN2C(=O)COc3ccccc32)C2CCCC2)c(OC)c1,20µM*,-1%,u,18%,x,-4%
COc1cc([C@H](O)CO)ccc1O,0%,1%,x,6%,1%,2%
CCN(CC)S(=O)(=O)c1ccc2[nH]cc(C(=O)NCCc3ccc(OC)c(OC)c3)c(=O)c2c1,-3%,1%,1%,u,20%,0%
CCCCC#CC1C=CC(OC(C)=O)C(COC(C)=O)O1 (stereo unspecified),5%[11.4 µM],-2%[11.5 µM],-3%[11.4 µM],x,x,-1%[11.5 µM]
N[C@@](CCc1ccccc1)(C(=O)O)c1ccccc1,-2%[11.4 µM],2%[11.5 µM],-4%[11.4 µM],17%[7.6 µM],x,-1%[11.5 µM]
COc1ccc(-c2cc(C(F)(F)F)nc(SCCC(=O)Nc3cc(C)on3)n2)cc1,u,-6%,u,0%,5%,-2%
C[N+](C)(C)[C@@H](C1=CCCC1=O)c1ccccc1,-2%[11.4 µM],-12%[11.5 µM],2%[11.4 µM],u,x,-1%[11.5 µM]
NCCC1([N+](=O)[O-])CCNCC1,2%[11.4 µM],3%[11.5 µM],-1%[11.4 µM],-1%[7.6 µM],x,-2%[11.5 µM]
CCCn1c2ccccc2c2nnc(SCC(=O)OC)nc21,16%[11.4 µM],0%,18%[11.4 µM],2µM*,6%[7.66 µM],-1%
C[C@H]1[C@H](C)OC(=O)C[C@H](O)C[C@H](O)C[C@H](O)CC[C@H](O)[C@H](O)CC(=O)C[C@H](O)[C@H](C(=O)O)[C@H](O)C[C@H](O[C@@H]2O[C@@H](C)[C@H](O)[C@@H](N)[C@@H]2O)C=CC=CC=CC=CCCC=CC=C[C@@](C)(O)[C@H]1O,u,0%[11.5 µM],u,1%[7.6 µM],x,1%[11.5 µM]
Cc1ccc(SC/C(O)=C(\C#N)c2nc3ccccc3n2C)cc1,u,-7%,u,u,10%,-11%
COc1ccc(OC)c(NC(=O)c2cc3ccccc3o2)c1,32µM*,0%,u,u,-7%,-6%
O=c1c2cccc3c2c(nn1CN1CCOCC1)-c1ccccc1-3,15%,-7%,17%,13µM*,6%,-8%
COc1cc(C2c3c(-c4cc(C)cc(C)c4O)n[nH]c3C(=O)N2CCCO)cc(OC)c1OC (stereo unspecified),-5%,0%,14%,16%,37%,1%
Cc1cccc(Cn2c(N(C)Cc3ccccc3)nc3c2c(=O)[nH]c(=O)n3C)c1,8%,-5%,10%,13µM*,x,-3%
CCN(CCO)c1ccc(-n2c(N)c(C(=O)OC)c3nc4ccccc4nc32)cc1,-23%,-5%,5%,21%,19%,-5%
COc1ncc2nc(-c3cc(F)cc(F)c3)c(=O)n(Cc3cccs3)c2n1,7%,u,0%,5µM*,164%,x
Cc1ccc(S(=O)(=O)NC(=O)OC23COCN2COC3)cc1,16%[11.4 µM],-1%[11.5 µM],19%[11.4 µM],-2%[7.6 µM],x,-1%[11.5 µM]
CCC(c1nnnn1Cc1ccco1)N(Cc1cc2cc(C)cc(C)c2[nH]c1=O)CC1CCCO1 (stereo unspecified),20µM*,-16%,u,10%,111%,-17%
COc1ccc(CCn2c(N)c(C#N)c3nc4ccccc4nc32)cc1OC,5%,u,-14%,16µM*,12%,x
